This passage reports outcome and AC50 results from PubChem BioAssay (EPA / NIEHS).

“And” between values parts separate entries of the source, which are not always exact repeats. Equal entries are not always repeated. The source made the active and inactive calls. How the source made its calls: active means hit-call score of the fitted dose curve at least 0.9, where 1 is the maximum; inactive means score below 0.9.

The AC50 is the concentration at which the activity in the assay is half-maximal.

Read-out in the assay: Collagen I, COL1A1 (gene 1277)
The experiment in a line: BSK_MyoF_CollagenI: BioMAP Diversity Plus: MyoF Assay for Collagen I Biomarker Activity (AID 2284238). The note with it: primary human lung fibroblasts. As to the method:
BSK_MyoF is a cell-based, multiplexed-readout assay that uses lung fibroblasts, […], with measurements taken at 24 hours after chemical dosing in a microplate: 96-well plate.BSK_MyoF_CollagenI is an assay component measured in the BSK_MyoF assay. It measures Collagen I antibody related to regulation of gene expression using ELISA technology.Data from the assay component BSK_MyoF_CollagenI was analyzed at the endpoint, BSK_MyoF_CollagenI, in the positive analysis fitting direction relative to DMSO as the negative control and baseline of activity. Using a type of binding reporter, gain or loss-of-signal activity can be used to understand protein changes. To generalize the intended target to other relatable targets, this assay endpoint is annotated to the 'cell adhesion molecules' intended target family, where the subfamily is 'collagen'.
The levels of cell surface (or secreted, indicated by the prefix "s") biomarker endpoints were measured by ELISA. Overt cytotoxicity to cells in confluent adherent cultures (all systems other than the BT system) was assessed by measuring total protein levels using sulforhodamine B (SRB) staining in parallel cultures at the time of biomarker measurements, indicated as SRB endpoints. For proliferation assays for adherent cell types, individual cell types are cultured at sub-confluence and relative cell numbers quantified by SRB staining at time points optimized for each system (48 h: 3C and CASM3C systems; 72 h: BT and HDF3CGF systems; 96 h: SAg system). SRB was performed by staining cells with 0.1% SRB after fixation with 10% TCA and reading wells at 560 nm.Viability and proliferation of PBMC (T cells) was quantified by Alamar Blue reduction for the SAg and BT systems. For PBMC viability (referred to as PBMC Cytotoxicity within the assay endpoint names), cells were plated (75,000/well in a 96-well plate) and then chemical samples added for 1 h before addition of activators, SEB and TSST-1 (20 ng/mL final concentration each). Cells were incubated for 90 h. Then, Alamar Blue (20 uL/well) (Invitrogen, Cat DAL1100) was added for 6 h, and the plates were read with a fluorescence microplate reader at 546/580 nm (excitation/emission). For PBMC proliferation, cells were plated and activated as above but incubated for only 16 h prior to addition of Alamar Blue. Plates were read after 6 h.
Consider `CC(C)CCCCCCCOC(=O)c1ccccc1C(=O)OCCCCCCCC(C)C`, for which the result was inactive.
Same read-out and setting: with `COC(C)(C)CCC[C@H](C)C/C=C/C(C)=C/C(=O)OC(C)C` the entry was “inactive”.
On to `COCC(=O)N(c1c(C)cccc1C)N1CCOC1=O`, for which the outcome was inactive.
In the case of `Clc1ccc(-c2ccccc2)cc1`, the outcome was inactive.
Regarding `CCC(C)c1cc([N+](=O)[O-])cc([N+](=O)[O-])c1OC(=O)C=C(C)C` (stereo not given), the AC50 is 4.1 µM (active).
Consider `CC(C)(C)C(=O)CCl`, for which the result was inactive.
Same read-out and setting: to `O=S(=O)(c1ccccc1)c1ccccc1` belongs “inactive”; to `O=P1(NCCCl)OCCCN1CCCl` (stereo not given), “inactive”.
Take `CCCCCCCCCCCC#N`: the AC50 was 20.6 µM (active).
The same measure, in the same setting: to `O=C1C(Cl)=C(Cl)C(=O)C(Cl)=C1Cl` belongs 16.6 µM (active).
Consider `C=CCN(CC=C)C(=O)C(Cl)Cl`, for which the result was inactive.
In the case of `Cc1ccc(OP(=O)(Oc2ccc(C)cc2)Oc2ccc(C)cc2)cc1` (tested in a mixture with another compound), the AC50 was 32.6 µM (active).
`C=CC(=O)OCC(CC)CCCC` (stereo not given): the result was inactive.
Same read-out and setting: with `Nc1ccc(-c2ccc(N)c(N)c2)cc1N` the entry was “inactive”.
On the same count and under the same terms, to `Oc1cc(Cl)ccc1Cl` belongs “inactive”; to `O=c1[nH]c(Cl)c(Cl)cc1Cl`, “inactive”; to `CCCOC(=O)c1ccccc1C(=O)OCCC`, “inactive”.
As for `CC(C)(C)C(O)C(Oc1ccc(-c2ccccc2)cc1)n1cncn1` (stereo not given), the AC50 was 36.9 µM (active).
`CCc1cc(C)cc(CC)c1-c1c(OC(=O)C(C)(C)C)n2n(c1=O)CCOCC2`: the result was inactive.
Still for that read-out and setting: with `O=c1c2ccccc2c(=O)c2c1cc(Cl)c1[nH]c3c([nH]c12)c(Cl)cc1c(=O)c2ccccc2c(=O)c13` the entry was “inactive”.
Turning to `CC(C)COP(=O)(OCC(C)C)OCC(C)C`, the outcome was inactive.
For the molecule `O=C1C=CC(=O)C=C1`, the AC50 is 31.8 µM (active) and 25.3 µM (active).
Regarding `CC1(C)[C@H](C(=O)O[C@H](C#N)c2cccc(Oc3ccccc3)c2)[C@@H]1C=C(Br)Br`, the outcome was inactive.
Turning to `CC(C)CCCCCCCOP(=O)(Oc1ccccc1)Oc1ccccc1`, the AC50 was 8.57 µM (active).
`CNC(=O)Oc1cc(C)c(SC)c(C)c1`: the outcome was inactive.
On to `c1ccc(Nc2ccc3ccccc3c2)cc1`, for which the AC50 is 31 µM (active).
The same measure, in the same setting: with `O=[N+]([O-])C=Cc1ccccc1` the figure was 14.2 µM (active).
In the case of `CC(=O)/C=C/c1ccccc1`, the outcome was inactive.
For `CC(C)(c1cc(Cl)c(O)c(Cl)c1)c1cc(Cl)c(O)c(Cl)c1`, the AC50 is 5.31 µM (active).
Turning to `O=C(O)CCCc1ccc(N(CCCl)CCCl)cc1`, the result was inactive.
